# Source: PubChem BioAssay AID651610 (Broad Institute, 2012)
# Where “and” joins values, the source holds several entries; their conditions need not be identical. Identical values can stand only once. Among all 360,000 compounds or so, about 3,900 (1.1%) were called active. The full list was thinned out, with actives kept by preference. Unmarked numbers belong to inactive results.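 The calls were made as follows: active = mean replicate inhibition score of at least 50 and every replicate individually at or above 50; inconclusive = only one of the two criteria met; inactive = mean below 50 and not all replicates reaching 50.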
# Assay: inhibitors of HIV-1 Env-driven cell-cell fusion, primary screen, HeLa-JRFL effector, CEM21 target cells, luciferase (AID 651610);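 also: 0% = plate neutral controls and 100% = maraviroc near 300 nM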
# Settings: hits give high values
compound,measurement,setting,value
O=C(Nc1ccc(F)cc1)N[C@H]1C=C[C@@H](CC(=O)N2CCOCC2)O[C@H]1CO,inhibition,at 16.7 µM unless noted,-5.7%
Cc1noc(C)c1S(=O)(=O)N(C)C[C@H]1OCCCC[C@H](C)Oc2ccc(NC(=O)c3ccccc3)cc2C(=O)N([C@@H](C)CO)C[C@H]1C,inhibition,at 16.7 µM unless noted,-37.3%
C[C@H]1CN([C@@H](C)CO)S(=O)(=O)c2ccc(-c3cccc(F)c3)cc2O[C@@H]1CN(C)C,inhibition,at 12.3 µM,0.788%
same,inhibition,at 16.7 µM,-8.73% and -21.2%
C[C@@H]1CN([C@H](C)CO)S(=O)(=O)c2ccc(-c3ccncc3)cc2O[C@@H]1CN(C)C(=O)Nc1ccc(C(F)(F)F)cc1,inhibition,at 16.7 µM unless noted,27.4%
C[C@H](CO)N1C[C@H](C)[C@H](CN(C)S(=O)(=O)c2ccccc2)Oc2cc(Br)ccc2S1(=O)=O,inhibition,at 16.7 µM unless noted,78% (active)
C[C@@H]1CN([C@@H](C)CO)S(=O)(=O)c2ccc(C#Cc3ccncc3)cc2O[C@@H]1CN(C)S(=O)(=O)c1ccccc1,inhibition,at 16.7 µM unless noted,19.4%
C[C@@H]1CN([C@H](C)CO)S(=O)(=O)c2ccc(-c3cccc(F)c3)cc2O[C@H]1CN(C)S(=O)(=O)c1ccc(F)cc1,inhibition,at 16.7 µM unless noted,30%
Cc1ccc(-c2ccc3c(c2)O[C@H](CN(C)C(=O)Nc2ccccc2)[C@@H](C)CN([C@@H](C)CO)S3(=O)=O)cc1,inhibition,at 16.7 µM unless noted,-12.9%
C[C@@H]1CN([C@@H](C)CO)S(=O)(=O)c2ccc(-c3cccc(F)c3)cc2O[C@@H]1CN(C)S(=O)(=O)c1ccccc1,inhibition,at 16.7 µM unless noted,92.8% (active)
Cc1ccc(-c2ccc3c(c2)O[C@H](CN(C)C(=O)Nc2ccc(C(F)(F)F)cc2)[C@@H](C)CN([C@H](C)CO)S3(=O)=O)cc1,inhibition,at 16.7 µM unless noted,57.4% (active)
C[C@@H]1CN([C@@H](C)CO)S(=O)(=O)c2ccc(Br)cc2O[C@H]1CN(C)S(=O)(=O)c1ccccc1,inhibition,at 16.7 µM unless noted,18.6%
CC(=O)N(C)C[C@H]1Oc2cc(C#Cc3ccccc3F)ccc2S(=O)(=O)N([C@@H](C)CO)C[C@H]1C,inhibition,at 16.7 µM unless noted,17.7%
COc1cccc(NC(=O)N(C)C[C@H]2OCc3ccccc3-c3ccccc3C(=O)N([C@H](C)CO)C[C@@H]2C)c1,inhibition,at 16.7 µM unless noted,17.7%
C[C@@H]1CN([C@H](C)CO)C(=O)Cc2cc(NC(=O)NC3CCCCC3)ccc2O[C@H]1CN(C)Cc1ccc(Cl)c(Cl)c1,inhibition,at 16.7 µM unless noted,-10.2%
CC(C)CC#Cc1ccc2c(c1)O[C@@H](CN(C)C(=O)Nc1ccccc1F)[C@@H](C)CN([C@@H](C)CO)S2(=O)=O,inhibition,at 16.7 µM unless noted,9.38%
Cn1c(CNC(=O)c2ccco2)nnc1SCC(=O)N1CCN(c2ccccc2)CC1,inhibition,at 16.7 µM unless noted,-10.4% [at 12.3 µM]
CCOC(=O)N1CCN(C(c2ccnc3ccccc23)c2nnnn2-c2c(C)cccc2C)CC1 (stereo not drawn),inhibition,at 16.7 µM unless noted,14.5% [at 12.3 µM]
COc1ccc(CCN2C(=O)c3[nH]nc(-c4ccccc4O)c3C2c2ccc(C)cc2)cc1OC (stereo not drawn),inhibition,at 16.7 µM unless noted,101% [at 12.3 µM] (active)
COc1ccc(S(=O)(=O)Nc2ccc3c(c2)C(=O)N([C@H](C)CO)C[C@@H](C)[C@@H](CN(C)CC2CCCCC2)OCCCC[C@@H](C)O3)cc1,inhibition,at 16.7 µM unless noted,-26.3%
Cn1c(Cc2cccc3ccccc23)nnc1SCC(=O)N1CCN(c2cccc(Cl)c2)CC1,inhibition,at 16.7 µM unless noted,94.5% [at 12.3 µM] (active)
Cc1cc2nnc(SCC(=O)N3CCN(c4ccccc4)CC3)n2c(N)n1,inhibition,at 16.7 µM unless noted,-38.7% [at 12.3 µM]
CCC(=O)N(C)C(c1ccccc1Cl)c1nnnn1-c1c(C)cccc1C (stereo not drawn),inhibition,at 16.7 µM unless noted,68.5% [at 12.3 µM] (active)
C[C@H]1CCCCO[C@@H](CN(C)C(=O)Nc2ccccc2)[C@@H](C)CN([C@@H](C)CO)C(=O)c2cc(NC(=O)Nc3ccc(F)cc3)ccc2O1,inhibition,at 16.7 µM unless noted,-14%
COc1ccccc1-c1cnc2c(c1)C(=O)N([C@@H](C)CO)C[C@H](C)[C@@H](CN(C)C(C)=O)O2,inhibition,at 16.7 µM unless noted,0.851%
COc1cccc(/C=C2\SC(=S)N(CCCC(=O)N3CCOCC3)C2=O)c1,inhibition,at 16.7 µM unless noted,2.26% [at 12.3 µM]
O=C(CN1CCOCC1)N[C@H]1CC[C@@H](CCNS(=O)(=O)c2ccccc2F)O[C@H]1CO,inhibition,at 16.7 µM unless noted,21.8%
CCCN1C(=O)c2[nH]nc(-c3ccccc3)c2C1c1ccccc1 (stereo not drawn),inhibition,at 16.7 µM unless noted,-22.9% [at 12.3 µM]
COc1ccc(/C=C2\SC(=S)N(CCC(=O)N3CCOCC3)C2=O)cc1OC,inhibition,at 16.7 µM unless noted,6.28% [at 12.3 µM]
Cc1cccc(C)c1-n1nnnc1C(CCc1ccccc1)N1CCN(C/C=C/c2ccccc2)CC1 (stereo not drawn),inhibition,at 16.7 µM unless noted,-59.3% [at 12.3 µM]
CC(C)NC(=O)N(C)C[C@@H]1Oc2ccc(NC(=O)Cn3cnnn3)cc2CC(=O)N([C@H](C)CO)C[C@H]1C,inhibition,at 16.7 µM unless noted,13.5%
COc1ccc(CCN2C(=O)C(C)=C(C)C2=O)cc1OC,inhibition,at 16.7 µM unless noted,-2.55% [at 12.3 µM]
C=CCOc1ccc(/C=C2\SC(=S)N(CCC(=O)O)C2=O)cc1,inhibition,at 16.7 µM unless noted,60.7% [at 12.3 µM] (active)
